# PfHsp90 set2 – growth inhibition of PfHsp90-expressing yeast, primary screen, antimalarial PfHsp90 inhibitor project, S. cerevisiae, BacTiter-Glo luminescence, single point, set 2; AID 504621, 2011; inhibition, % at 9.4 µM; BacTiter-Glo ATP, 48 h; yeast lacking PDR1 and PDR3 efflux regulators; hit rate 0.32% among 310,000;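 active = every replicate shows inhibition above about 80%, whatever the replicate mean, limit read from the data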
# TIM10 inh – growth inhibitors of isogenic TIM10 control yeast, primary screen, counter-screen for tim10-1 yeast inhibitor project, luminescence, uHTS. S. cerevisiae TIM10 strain growth, BacTiter-Glo luminescence, 24 h. inhibition, % at 10 µM. hit rate 1.4% among 330,000;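 active = inhibition of 40% or more at the single tested concentration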;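 also: wild-type TIM10 isogenic control strain grown at permissive 25 °C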
# NALP3 yeast inh – NALP3 inflammasome inhibitors in reconstituted yeast, primary screen, luminescence, uHTS; Yeast reconstituted NLRP3/ASC/caspase-1, beta-gal luminescence, 24 h; inhibition, % at 10 µM; hit rate 0.39% among 330,000; AID 2825, 2010;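 active = inhibition of 50% or more; inactive = inhibition below 50%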
# tim23-1 inh – growth inhibitors of tim23-1 mutant yeast, primary screen, luminescence, uHTS | S. cerevisiae tim23-1 growth, BacTiter-Glo luminescence, 24 h | inhibition, % at 20 µM | hit rate 1.3% among 330,000;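 active = growth inhibition of the mutant yeast at or above 50%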;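 also: temperature-sensitive mutant grown at 25 °C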
# tim10-1 inh – growth inhibitors of tim10-1 mutant yeast, primary screen, luminescence, uHTS; S. cerevisiae tim10-1 ts strain growth, BacTiter-Glo, 24 h; inhibition, % at 20 µM; hit rate 2.2% among 330,000; AID 463190, 2010;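 active = inhibition of at least 40%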;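 also: mutant grown at 25 °C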
# TIM10 conf – growth inhibitors of wild-type TIM10 yeast, confirmation, counter-screen for tim10-1 synthetic lethality project, single concentration, luminescence, S. cerevisiae; hit rate 63% among 4,600; AID 463215, 2010; S. cerevisiae tim10 strain growth, BacTiter-Glo luminescence, 24 h; inhibition, % at 10 µM; shares compounds with TIM10 inh;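 active = inhibition of yeast growth at or above a set limit in either of two replicates at 10 µM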; also: this counterscreen used the strain with wild-type TIM10
# Hits are given with their value; . = inactive; / = no result given. Most compounds without a hit are left out; they make up all but 3.7% or so of the library.
SMILES,PfHsp90 set2,TIM10 inh,NALP3 yeast inh,tim23-1 inh,tim10-1 inh,TIM10 conf
CCn1c(=O)n(CC)c2cc(NC(=O)C(C)c3ccccc3)c(Br)cc21 (stereo not drawn),.,.,.,.,.,/
COC(=O)c1cc(COC(=O)c2cccnc2SC)oc1C,.,.,.,.,.,/
O=C(N/N=C/c1ccc(Br)o1)c1ccc2c(c1)OCCO2,.,56,.,.,.,63
CC(C)CN1C(=O)C(=O)N(CC(=O)Nc2cc(Cl)ccc2Oc2ccccc2)C1=O,/,43,.,.,.,39
N#Cc1nc(-c2ccco2)oc1NCCc1ccccc1,.,65,.,.,.,57
COc1ccc(-c2n[nH]c(=S)n2C2CCCCC2)cc1,.,43.0,.,.,.,32.2
Cc1cc(/C=C2\SC(=S)N(C)C2=O)c(C)n1-c1ccc(O)cc1,96.0,74.2,.,.,.,91.1
O=C(CSc1ncnc2ccccc12)c1ccc2c(c1)OCCO2,.,47,.,.,.,.
COc1cccc(Oc2nc(-c3ccccc3O)nc3ccccc23)c1,.,.,.,.,.,/
CCN(CC)C(=O)N1CCN(S(=O)(=O)c2c(C)cc(C)cc2C)CC1,.,40,.,.,.,.
COc1cnc(-c2ccccn2)nc1N(C)C,.,.,.,.,.,/
COc1ccc(NC(=O)CN(C)CC(=O)NC2CCC(C)CC2)cc1 (stereo not drawn),.,.,.,.,.,/
COc1ccc(CN(C(=O)CCC(=O)Nc2cc(C)on2)C(C(=O)NC(C)(C)C)c2cccc(OC)c2OC)cc1 (stereo not drawn),.,.,.,.,.,/
COCCCNC(=O)/C(C#N)=C/c1cccc(NC(=O)c2ccccc2Cl)c1,.,45,.,.,.,46
CN1c2ccccc2-c2nc3ccccc3n2C1c1ccccn1 (stereo not drawn),.,42.7,.,.,.,.
CSc1nc(NCc2ccco2)c2ccccc2n1,.,40,.,.,.,.
Cc1ccc2c(C)c(C(=O)NCCc3ccco3)oc2c1C,.,97.2,.,.,.,.
Cc1ccc2nc(N3CCN(C)CC3)c(C#N)cc2c1,/,.,.,.,.,/
CCCCN1CC(C(=O)NC2CCCCC2)CC1=O (stereo not drawn),.,.,.,.,.,/
O=C(O)/C=C/c1cn(-c2ccccc2)nc1-c1ccccc1,.,.,.,.,.,/
CCOC(=O)N1CCN(C(=O)CSc2nc(=O)n3ccc(C)cc3n2)CC1,.,.,.,.,.,/
CCOc1ccc(S(=O)(=O)Nc2cccc(Cl)c2)cc1,.,49,.,.,.,43
Cc1ccc(N(C)S(=O)(=O)c2ccc(-c3cnc(C4CC4)o3)cc2)cc1,.,.,.,.,.,/
CC1CC(C)CN(c2nc(N(C)c3ccccc3)nc(N)c2[N+](=O)[O-])C1 (stereo not drawn),.,.,.,.,.,/
CCOC(=O)c1cc(-c2cccc([N+](=O)[O-])c2)n[nH]1,.,47.8,.,.,.,28.2
SMILES,PfHsp90 set2,TIM10 inh,NALP3 yeast inh,tim23-1 inh,tim10-1 inh,TIM10 conf
COc1ccccc1-c1nc(S(=O)(=O)c2ccccc2)c(N2CCOCC2)o1,.,.,.,.,.,/
COc1ccc(C(=O)Oc2cc3c4c(c2)C(C)=CC(C)(C)N4C(=O)C3=O)cc1OC,.,46,.,.,.,48
CSc1ccc(S(=O)(=O)N2CCC(C(=O)Nc3ccc(C(N)=O)cc3)CC2)cc1,.,.,.,.,.,/
O=C(N/N=C/c1ccc([N+](=O)[O-])cc1)c1cc(C2CC2)[nH]n1,.,51,.,.,.,56
COc1ccc2cc3cc(C(=O)NCCN4CCc5ccccc5C4)sc3nc2c1,.,69,.,.,.,67
COc1ccc(NC2CCCN(C(=O)CCOc3ccccc3)C2)cc1 (stereo not drawn),.,.,.,.,.,/
COc1ccc(C)cc1NC(=O)c1cc(C2CC2)nc2c1c(C)nn2C1CCS(=O)(=O)C1 (stereo not drawn),.,/,/,/,/,/
O=C(Nc1cccc(Cl)c1)c1ccc(=O)[nH]n1,.,.,.,.,.,/
CN1CCN(c2nc(-c3ccc(Cl)cc3)nc3ccccc23)CC1,.,41,.,.,.,.
Cc1cc(C)cc(C(=O)OCC(=O)NC(=O)NC2CCCC2)c1,.,96,.,.,.,.
CC(=O)Oc1ccc2occ(-c3ccccc3)c2c1,.,.,.,.,.,/

# Source: PubChem
